Bioassay records: PubChem BioAssay, National Center for Advancing Translational Sciences (NCATS)
RE007 growth inh: less growth of the S. pombe RE007 Vpr strain. S. pombe RE007 Vpr strain, BacTiter-Glo ATP luminescence, 24 h. Potency, µM (highest dose often 92.2 µM), most hits filed as inhibitors. actives 0.21% (n = 360,000). AID 651644; active = well fitted falling curve with a large enough effect; inconclusive = small, poorly fitted or top-dose-only effect; inactive = no such curve, though single readings can be large or run the other way; also: nearly all actives have a fitted effect of over 50% in size
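Fission yeast RE007 carrying one integrated HIV-1 vpr copy, seeded at OD 0.01 in PMG+AL medium with 23 nL pinned compound. Grown 24 h at 30 degrees; viability read by BacTiter-Glo luminescence after 5 min.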
TbPYK inhibitor: blocks Trypanosoma brucei pyruvate kinase. TbPYK enzyme, Kinase-Glo Plus ATP luminescence, 45 min. Potency, µM (highest dose often 76.8 µM), usual class: inhibitors. actives 0.12% (n = 410,000); also: nearly all actives have a fitted effect of over 50% in size
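TbPYK + substrate in 50 mM TEA pH 7.2, 100 mM KCl, 10 mM MgCl2, 0.05% BSA, 0.01% Tween-20; cpd pinned; ADP 130 uM final; 45 min RT; Kinase-Glo Plus 10 min; luminescence endpoint.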
LmPK inhibitor: blocks Leishmania mexicana pyruvate kinase activity | Q27686 | purified LmPK, Kinase-Glo ATP luminescence, 1 h | Potency, µM (highest dose often 57.5 µM), hits mostly inhibitors | actives 0.37% (n = 290,000)
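ATP generated from ADP (0.1 mM) and PEP (0.5 mM) by 0.1 nM LmPK over 1 h at room temperature (pH 7.2 imidazole buffer) was detected by coupled luciferase luminescence. Values were normalized to uninhibited and no-enzyme wells.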
Shiga toxin inh: blocks Shiga toxin action in Vero cells | actives 9.2% (n = 290,000) | Vero cells, Shiga toxin protein synthesis inhibition reporter | inhibition, % at 38.7 µM; in the data active = inhibition mostly above about 28%, no sharp cut-off; inactive = mostly below about 43%
CHX counter: counter-screen hit for Shiga toxin inhibitors, cycloheximide; cell reporter, cycloheximide protein synthesis inhibition counterscreen; max response, %; actives 12% (n = 300,000); in the data active = max response mostly above about 13%, no sharp cut-off; inactive = mostly below about 14%; also: read at 38.3 µM for the half of the compounds with a filed dose
FBPA Giardia inh: inhibitors of Giardia lamblia fructose-1,6-bisphosphate aldolase; A8B2U2; purified Giardia FBPA; Potency, µM (series often up to 59.6 µM), usual class: inhibitors; actives 0.71% (n = 290,000); also: nearly all actives have a fitted effect of over 55% in size
Target sequence (A8B2U2 whole entry, looked up): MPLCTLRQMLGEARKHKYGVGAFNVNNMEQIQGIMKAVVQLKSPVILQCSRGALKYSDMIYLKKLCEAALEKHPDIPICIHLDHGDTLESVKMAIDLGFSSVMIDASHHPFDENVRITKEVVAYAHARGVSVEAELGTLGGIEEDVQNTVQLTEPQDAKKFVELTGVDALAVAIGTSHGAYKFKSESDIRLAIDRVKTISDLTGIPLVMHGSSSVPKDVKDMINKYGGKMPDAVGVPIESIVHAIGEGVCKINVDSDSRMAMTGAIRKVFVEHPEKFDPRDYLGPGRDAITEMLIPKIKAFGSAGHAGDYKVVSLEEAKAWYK
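Giardia FBPA (40 nM reagent) was preincubated 10 min at RT with compound (up to 57.5 uM final), then substrate plus GAPDH/TPI/NAD/arsenate coupling system with diaphorase/resazurin was added; resorufin fluorescence (525/598 nm) was read after 20 min.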
Of the large screens only hits and unclear results are named; the others gave an inactive call. Only a selection was taken, and hits are over-represented in it overall. Unless noted, calls follow the shape of the dose curve; as a rule, active = well fitted curve in the direction sought with a large enough effect; inconclusive = small, poorly fitted or top-dose-only effect, or another doubt; inactive = no such curve, though single readings can be large; an effect the other way counts as inactive or inconclusive.

CC(C)(C)OC(=O)N/N=C\c1ccc[nH]1	Shiga toxin inh 58, CHX counter 41, FBPA Giardia inh inconclusive
O=C(Nc1ccccc1C(=O)O)c1ccc(NC(=O)C2CC2)cc1	RE007 growth inh inconclusive (no result: FBPA Giardia inh)
COc1ccc(C2=NOC(CNC(N)=S)C2)cc1 (stereo unspecified)	Shiga toxin inh 57, CHX counter 36
Cc1ccc(NC(=O)C(=O)NCc2ccccn2)cc1	Shiga toxin inh 87, CHX counter 29
O=C1NC(SCCCF)=N/C1=C/c1ccc(-n2cncn2)cc1	none
O=C(CSc1ccc(-c2ccccn2)nn1)NC1CCCC1	none
Brc1ccccc1-n1nnc(-c2nccs2)n1	Shiga toxin inh 76.7, CHX counter 48.8
CN1CCN(c2ccc(CNC(=O)c3ccco3)cc2)CC1	none
COc1ccc(Nc2nc(C)nc3c2oc2ccccc23)cc1	none
c1ccc(NC2=NCCCS2)cc1	none
CCOC(=O)c1ccccc1NC(=O)c1cccc(F)c1	none
COC(=O)c1ccc(N/C=C/C(=O)c2ccc(OC)c(OC)c2)cc1	none
Cc1cccc(NC(=O)c2ccc3oc(=O)c(S(=O)(=O)c4ccc(F)cc4)cc3c2)c1C	none (no result: RE007 growth inh, LmPK inhibitor, Shiga toxin inh, CHX counter, FBPA Giardia inh)
COc1cccc(C2=CC(c3ccc(OC)c(OC)c3OC)n3nnnc3N2)c1 (stereo unspecified)	Shiga toxin inh 92, CHX counter 35, FBPA Giardia inh inconclusive
Cc1ccc(CNC(=O)C2(S(=O)(=O)c3ccccc3)CC=CC2)cc1	Shiga toxin inh 44, CHX counter 41
O=C(c1cc2ccccc2oc1=O)N(Cc1ccco1)Cc1cccs1	CHX counter 17
Nc1nnc(SCCCC(=O)c2ccc(Br)cc2)s1	Shiga toxin inh 67, CHX counter 58
CC(C)c1ccc(C2CC(c3ccc(Br)cc3)=NN2C(N)=S)cc1 (stereo unspecified)	Shiga toxin inh active
CCCCCCCCCCCCCCCCCC(=O)[O][Al]	none (no result: RE007 growth inh, LmPK inhibitor, Shiga toxin inh, CHX counter, FBPA Giardia inh)
CN(C(=O)c1ccco1)c1nc(CC(=O)Nc2ccccc2)cs1	Shiga toxin inh active
CCOc1ccc2nc(SCc3ccccc3C#N)sc2c1	Shiga toxin inh 174.3, CHX counter 70.7
O=C(NNC(=O)c1cccc2ccccc12)c1ccc2c(c1)OCO2	Shiga toxin inh 50, CHX counter 24
Cc1nc(N2CCOCC2)c2cc(-c3ccccc3)sc2n1	CHX counter 14
Cc1ccc(C)c(Cn2cnc3ccccc3c2=O)c1	none (no result: RE007 growth inh, LmPK inhibitor, Shiga toxin inh, CHX counter, FBPA Giardia inh)
CCOC(=O)c1ccc(NC(=O)CN2C(=O)C(C)SC(C)C2=O)cc1 (stereo unspecified)	none
c1ccc(NCc2ccccn2)cc1	Shiga toxin inh 95, CHX counter 18
Cc1cccc(Nc2nc(N)nc(CSc3nccn3C)n2)c1	Shiga toxin inh 51
C/C(=N\NC(=O)c1ccccc1)c1c(O)n(C2CCCCC2)c(=O)[nH]c1=O	Shiga toxin inh 67, CHX counter 41 (no result: FBPA Giardia inh)
Cc1ccc(OCCNC(=O)c2ccccc2F)cc1	Shiga toxin inh 40, CHX counter 21
COc1cc(OC)nc(NC(=O)NS(=O)(=O)c2ccccc2Cl)n1	none
COc1ccc(C(=O)NCC(C)(C)CNC(=O)c2ccc(OC)cc2)cc1	none (no result: LmPK inhibitor, Shiga toxin inh, CHX counter, FBPA Giardia inh)
Cc1nc2cc(NC(=O)NCCC3=CCCCC3)ccc2o1	Shiga toxin inh 57, CHX counter 19
COc1ccc(C(=O)OCC(=O)NC2CCCC2)c(OC)c1	CHX counter 17
O=c1cc(-c2ccc([N+](=O)[O-])cc2)nc2cc(-c3ccc(Cl)cc3)[nH]n12	none (no result: RE007 growth inh, TbPYK inhibitor)
C=CCCCCCCCCC(=O)Nc1ncccn1	RE007 growth inh inconclusive, TbPYK inhibitor inconclusive
CCOc1ccc(NC(=O)CSc2nnc(CC)c(CC)n2)cc1	none (no result: RE007 growth inh, LmPK inhibitor, Shiga toxin inh, CHX counter, FBPA Giardia inh)
COc1ccc(S(=O)(=O)N(Cc2nc(-c3cccc(C)c3)no2)C2CCCCC2)cc1	none (no result: RE007 growth inh, LmPK inhibitor, Shiga toxin inh, CHX counter, FBPA Giardia inh)
Cc1ccc(NC(=O)C2CC2c2ccccc2)c([N+](=O)[O-])c1 (stereo unspecified)	Shiga toxin inh 34, CHX counter 35
CC(C)NC(=O)C1(C)CCCN1Cc1ccccc1C#N (stereo unspecified)	none (no result: LmPK inhibitor, Shiga toxin inh, CHX counter, FBPA Giardia inh)
COc1ccc(C(=O)Cn2nnc(-c3ccccc3F)n2)cc1	CHX counter 12.0
O=C(CC(=O)c1cc(Cl)ccc1O)c1ccccc1	RE007 growth inh inconclusive, Shiga toxin inh 74, CHX counter 55
Cc1cc(C=C2C(=O)NC(=S)NC2=O)c(C)n1C1CCCC1	Shiga toxin inh 71, CHX counter 43
Cc1ccc2[nH]cc(CCNC(=O)c3ccc4c(c3)OCO4)c2c1	none
COC(=O)c1c(NC(=O)Cc2cccs2)sc2c1CCCC2	CHX counter 30
C/C(=N\NC(=O)c1ccncc1)c1cc2ccccc2o1	none
CCOC(=O)c1cc(-c2cccc([N+](=O)[O-])c2)n[nH]1	none
O=C1CC(Cc2ccccc2)C(=O)N1c1ncccn1 (stereo unspecified)	Shiga toxin inh 103.2, CHX counter 53.0
CCOC(=O)c1sc(NC(=O)c2ccccc2OC)nc1C	Shiga toxin inh 69, CHX counter 24
